Results with a measured potency or affinity are listed apart. Results filed as inconclusive are left out. Activity calls are given as the source filed them.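 How the source made its calls: active means compounds lowering the FRET ratio whose fitted half-maximal concentration is at most twice their top tested dose; inconclusive means flat partial drop between 30 and 70 percent, or bad fit; inactive means the rest.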

In this experiment the target is Voltage-dependent L-type calcium channel subunit alpha-1D (Homo sapiens) (UniProt Q01668). In words: disruptors of CaV1.3 IQ/ICDI domain association – cell-based, HEK293, YFP-IQ/CFP-ICDI FRET, cherry-picks, dose response (AID 1053205). The note with it: HEK293 YFP-IQ/CFP-ICDI FRET ratio, 10 min; series mostly up to 35 µM.
Voltage-dependent L-type calcium channel subunit alpha-1D (Homo sapiens), sequence (Q01668 whole entry, looked up, the tested form may be a part): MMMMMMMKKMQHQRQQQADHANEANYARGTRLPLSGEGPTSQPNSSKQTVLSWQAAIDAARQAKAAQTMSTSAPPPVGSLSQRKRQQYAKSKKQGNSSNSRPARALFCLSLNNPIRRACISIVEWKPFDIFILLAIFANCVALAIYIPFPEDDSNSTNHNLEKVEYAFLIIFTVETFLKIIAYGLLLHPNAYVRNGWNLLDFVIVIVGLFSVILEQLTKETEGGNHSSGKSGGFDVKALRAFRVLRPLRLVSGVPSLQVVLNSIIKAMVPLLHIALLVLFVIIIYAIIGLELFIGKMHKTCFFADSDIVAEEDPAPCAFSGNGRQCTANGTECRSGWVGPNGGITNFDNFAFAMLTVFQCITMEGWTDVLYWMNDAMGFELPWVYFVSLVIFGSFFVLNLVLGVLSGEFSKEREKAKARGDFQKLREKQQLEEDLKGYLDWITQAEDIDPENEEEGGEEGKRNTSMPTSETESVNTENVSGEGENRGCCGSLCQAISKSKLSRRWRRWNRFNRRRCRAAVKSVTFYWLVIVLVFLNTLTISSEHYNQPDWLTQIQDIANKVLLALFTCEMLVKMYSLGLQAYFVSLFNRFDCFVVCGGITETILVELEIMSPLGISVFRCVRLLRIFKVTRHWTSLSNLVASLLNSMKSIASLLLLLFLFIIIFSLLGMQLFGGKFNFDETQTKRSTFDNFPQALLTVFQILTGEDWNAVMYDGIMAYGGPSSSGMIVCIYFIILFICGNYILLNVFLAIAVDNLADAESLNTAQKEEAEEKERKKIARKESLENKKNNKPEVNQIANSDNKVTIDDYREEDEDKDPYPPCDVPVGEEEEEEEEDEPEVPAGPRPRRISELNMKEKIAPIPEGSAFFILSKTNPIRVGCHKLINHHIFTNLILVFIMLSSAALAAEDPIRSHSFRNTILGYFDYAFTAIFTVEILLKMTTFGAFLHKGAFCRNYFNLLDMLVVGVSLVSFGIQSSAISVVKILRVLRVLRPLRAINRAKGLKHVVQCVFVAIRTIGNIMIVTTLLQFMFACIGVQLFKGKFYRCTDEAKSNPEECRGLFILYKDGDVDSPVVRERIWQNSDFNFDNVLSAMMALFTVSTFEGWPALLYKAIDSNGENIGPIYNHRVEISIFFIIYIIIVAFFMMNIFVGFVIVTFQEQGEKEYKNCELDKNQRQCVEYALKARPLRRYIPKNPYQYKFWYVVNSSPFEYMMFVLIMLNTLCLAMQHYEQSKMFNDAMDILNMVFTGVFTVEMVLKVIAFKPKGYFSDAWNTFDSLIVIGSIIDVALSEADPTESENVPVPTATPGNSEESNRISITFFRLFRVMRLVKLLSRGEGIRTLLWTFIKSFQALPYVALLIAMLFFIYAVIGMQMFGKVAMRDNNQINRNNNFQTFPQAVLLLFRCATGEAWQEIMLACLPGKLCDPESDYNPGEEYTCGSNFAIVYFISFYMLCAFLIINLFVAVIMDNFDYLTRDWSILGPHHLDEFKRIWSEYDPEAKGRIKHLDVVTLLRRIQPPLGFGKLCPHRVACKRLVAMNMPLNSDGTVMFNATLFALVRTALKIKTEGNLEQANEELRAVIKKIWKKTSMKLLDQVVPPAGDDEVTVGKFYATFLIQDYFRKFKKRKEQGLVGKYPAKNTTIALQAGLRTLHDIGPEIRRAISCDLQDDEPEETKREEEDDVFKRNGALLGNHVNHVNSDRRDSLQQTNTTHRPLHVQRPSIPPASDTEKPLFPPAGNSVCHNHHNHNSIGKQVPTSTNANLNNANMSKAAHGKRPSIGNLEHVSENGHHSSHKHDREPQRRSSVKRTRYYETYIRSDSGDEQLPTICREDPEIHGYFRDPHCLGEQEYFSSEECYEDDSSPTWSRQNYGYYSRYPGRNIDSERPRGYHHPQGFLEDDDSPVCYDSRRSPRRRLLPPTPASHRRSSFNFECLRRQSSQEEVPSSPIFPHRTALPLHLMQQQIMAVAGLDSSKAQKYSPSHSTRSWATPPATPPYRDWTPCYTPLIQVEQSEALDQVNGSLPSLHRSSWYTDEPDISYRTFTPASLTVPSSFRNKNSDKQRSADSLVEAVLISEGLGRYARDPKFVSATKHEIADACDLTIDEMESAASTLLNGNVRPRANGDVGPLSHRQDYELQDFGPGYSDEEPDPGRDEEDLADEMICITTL
As to `CCOC(=O)c1cc(-c2ccccc2)sc1NC(=O)CSc1nnc(N)s1`, the result was inactive.

As to `O=C(O)c1cccc(Nc2nc(-c3cc4ccccc4oc3=O)cs2)c1`, the outcome was inactive.

On to `Cc1ccc(-c2nc3ccsc3c(=O)[nH]2)cc1`, for which the outcome was inactive.

As for `O=C(NCc1cc(C(F)(F)F)ccc1Cl)c1cccc2c1C(=O)c1ccc(Cl)cc1S2(=O)=O`, the outcome was inactive.

Turning to `CCN(CC)CCN1C2=C(C(=O)CC(C)(C)C2)C(c2cccc(F)c2)C2=C1CC(C)(C)CC2=O`, the result was inactive.

For the compound `C[C@H](NC(=O)c1nc[nH]c1C(=O)N[C@@H](Cc1ccccc1)C(=O)OC(C)(C)C)C(=O)OCc1ccccc1`, the result was inactive.

`Cc1c(C(=O)NCc2cccc([N+](=O)[O-])c2)sc(=O)n1Cc1cccc(F)c1`: the outcome was inactive.

Take `CC(=O)Oc1ccc(C(=O)Nc2cc(C)on2)cc1`: the outcome was inactive.

As for `CCOc1ccc(NC(=O)CN(C)C(=O)CCCNC(=O)c2ccc(Cl)cc2)cc1OCC`, the result was inactive.

Consider `CCOc1ccc(C(=O)c2cc3ccc(O)cc3oc2=O)cc1`, for which the outcome was inactive.

For `CCN(CC)CCCNc1nc(C)cc(COC)c1C#N`, the result was inactive.

`CCc1nc2ccc(C(=O)NCCc3c[nH]c4ccccc34)cn2c1N(C=O)CCC(C)C`: the outcome was inactive.

Consider `CCN(CC)Cc1c(O)c(Cl)cc2c(C)cc(=O)oc12`, for which the outcome was inactive.

As for `O=c1oc2cc(O)ccc2cc1-c1nc2ccccc2o1`, the outcome was inactive.

As for `O=c1oc2c(CN3CCN(CCO)CC3)c(O)ccc2cc1-c1ccccn1`, the result was inactive.

As to `CCn1c(=NC(=O)CSC(C)=O)sc2cc(OC)ccc21`, the result was inactive.

For the compound `CC1CCN(C(=O)COc2cccc3c2CCN(Cc2ccccc2)C3=O)CC1`, the outcome was inactive.

For the compound `CC(C)(C)[C@H]1CCC(=O)N([C@H](CSc2ccccc2)Cc2ccccc2)CC1`, the outcome was inactive.

Turning to `CCOC(=O)C1=CN(CC2CCCO2)C=C(C(=O)OCC)C1c1ccccc1C(F)(F)F` (configuration not stated), the outcome was inactive.

For `CCOC(=O)c1c2ccc(OCC(=O)NN)cc2n2ccccc12`, the outcome was inactive.

As for `COc1ccc(CCN=C(N)NS(=O)(=O)c2ccc(F)cc2)cc1`, the result was inactive.

On to `CC1CC(C)CN(CCCNC(=O)CCC(=O)N2CC(C)Oc3ccccc32)C1` (configuration not stated), for which the outcome was inactive.

Regarding `COc1cc2sc3cc(NCC[C@@H]4CCCN4C)ccc3c(=O)c2cc1OC`, the outcome was inactive.

Regarding `c1ccc2cc3c(NCCN4CCOCC4)ccnc3cc2c1`, the result was inactive.

As to `COc1c(Cl)cc(-c2noc(C)c2C(=O)NCc2ccc3c(c2)OCO3)cc1Cl`, the outcome was inactive.

For `CCc1nc(SCC(=O)c2ccccc2)c2ccccc2n1`, the result was inactive.

Take `Cc1cc(CNC(=O)c2ccc3c(c2)OCO3)c2ccccc2n1`: the result was inactive.

As to `O=c1[nH]c(Nc2ccccc2Cl)cc2ccccc12`, the outcome was inactive.

In the case of `CCCCCCSc1cc(-c2nc3cc(C)ccn3c2NCCCC)ccc1OC`, the result was inactive.

As to `Cc1c(C(=O)NCc2ccc3c(c2)OCCO3)sc(=O)n1Cc1ccccc1F`, the result was inactive.

On to `O=C(Nc1ccc2c(c1)OCCO2)c1ccc(NC(=O)C2CCCO2)cc1` (configuration not stated), for which the outcome was inactive.

`O=C(O)c1ccc(N2N=C(c3ccccc3)CC2c2ccccc2)cc1` (configuration not stated): the result was inactive.

Consider `Cn1cnc(S(=O)(=O)Nc2ccc(OC(F)(F)F)cc2)c1`, for which the outcome was inactive.

Turning to `O=C(c1ccccc1)N1CCN(c2ccc(NCc3ccc4c(c3)OCO4)cc2)CC1`, the outcome was inactive.

Consider `Cc1ccc(NC(=O)Nc2ccnc(-c3cccnc3)n2)cc1`, for which the result was inactive.

For `O=C(/C=C/c1ccccc1)C1=C(O)C(=O)N(CCO)C1c1ccc2c(c1)OCO2` (configuration not stated), the result was inactive.

On to `O=C(Cn1ccc([N+](=O)[O-])n1)N1CCCCCC1`, for which the result was inactive.
